# Test results: paper PMC12548414
# The campaign covered roughly 1,600 compounds. About 20 (1%) showed an effect of 50% or more. This is one part of a sample in which strong results are shown more often than they occur.
# Tested on: T1, E. coli pLC1021 (luc-trpAt trans-translation reporter)
# T1 construct: pLC1021 luc-trpAt reporter strain
# Set-up: species or system Escherichia coli pLC1021; luc-trpAt non-stop luciferase reporter; luminescence rises when trans-translation is inhibited; normalized to KKL-35 and DMSO
# Conditions: reporter signal, KKL-35 = 100%; rise means trans-translation inhibition; 2 h, 20 µM
# Method: The luciferase screen was performed as previously described ([16]). […] 48 µL of cells was transferred to white 96-well plates, and 2 µL DMSO or 20 µM compound, or 20 µM KKL-35 was added. Plates were sealed with adhesive film, vortexed gently to mix, and incubated at room temperature for 2 h. 50 µL Bright-Glo reagent (Promega, Madison, WI) was added to each well, and the plates were sealed with adhesive film, vortexed vigorously, and incubated for an additional 10 min at room temperature. Luminescence was measured at 560 nm using a SpectraMax i3 microplate reader and readings for each plate were normalized to the average of three KKL-35-treated wells (positive control) and three DMSO-treated wells (negative control) within the plate to correct for plate-to-plate and day-to-day variations. Results from at least two biological repeats were averaged, and GraphPad Prism was used to plot the data. We screened a library of 1,601 anti-tubercular small molecules for their ability to inhibit trans-translation using a luciferase reporter in Escherichia coli. In this luc-trpAt reporter, the firefly luciferase gene has a trpA transcriptional terminator before the stop codon, such that luciferase is translated from a non-stop mRNA ([16]). When trans-translation is active, the luciferase will be tagged and degraded, but when trans-translation is inhibited, active luciferase will accumulate, resulting in a luminescent signal when luciferin is added. Luciferase activity was measured after growth in the presence of compounds from the library at 20 µM, using the known trans-translation inhibitor KKL-35 as a positive control (Fig. 1A) ([16], [17]). Compounds with activity one standard deviation above the median were scored as positive (Fig. S1 and Table S1).
row,Structure (SMILES),% activation
1,O=C(Nc1ccc(Cl)cc1)c1cc2c(cc1O)[nH]c1ccccc12 [KKL-0896],102%
2,O=C(c1cnn(C(=O)c2ccco2)c1)c1cc(F)ccc1O [KKL-1685],3%
3,CCc1ccc(C2CC(C(F)(F)F)n3ncc(C(=O)NCc4cccs4)c3N2)cc1 (stereo not shown) [KKL-1779],0%
4,CCOC(=O)c1ccc(NC(S)=Nc2ccc(Oc3ccccc3)cc2)cc1 [KKL-1317],0%
5,Cn1nc(-c2ccc3ccccc3c2)cc1[C@H]1CN2CC[C@H]1C[C@@H]2COC(=O)Nc1cccc(C(F)(F)F)c1 [KKL-0323],0%
6,Cc1cc(=O)oc2cc(OCC(=O)OC3CCCCC3)ccc12 [KKL-1250],7%
7,COc1ccc(Nc2nc(NC3CCNC3)nc3cc[nH]c(=O)c23)cc1CC(=O)c1ccccc1 (stereo not shown) [KKL-1883],335%
8,CSc1ccc(-c2nnc(NC(=O)c3ccc(Cl)s3)o2)cc1 [KKL-1706],50%
9,CCN(CC)c1ccc(NC(S)=NCCc2ccc(OC)c(OC)c2)cc1 [KKL-1550],0%
10,CN(C)c1ccc(N=Nc2nc3ccccc3n2C)cc1 [KKL-1056],0%
11,Cc1ccccc1OCCCON1C(=N)N=C(N)NC1(C)C [KKL-1698],11%
12,CCC1CCCCN1C(=O)COC(=O)c1cc2ccccc2cc1O (stereo not shown) [KKL-0823],0%
13,O=[N+]([O-])c1cccc(NC(S)=Nc2ccc(Cl)c(C(F)(F)F)c2)c1 [KKL-1319],0%
14,Cc1c(C(=O)NC(=S)Nc2ccc(Oc3ccc(Cl)cc3)cc2)cccc1[N+](=O)[O-] [KKL-0735],17%
15,CCCc1cc2c(=O)c(-c3ccc4c(c3)OCCCO4)coc2cc1OCC(=O)OCC [KKL-1419],0%
16,COc1ccc(C(C)(C)C)cc1N=C(S)Nc1ccc(Cl)c(Cl)c1 [KKL-1535],0%
17,CCCc1ccc2oc(C(=O)NCCc3ccc(O)cc3)c(C)c2c1 [KKL-1185],2%
18,CCC(C)NCCCOc1ccc(Cl)c2ccccc12 (stereo not shown) [KKL-1428],0%
19,COC(=O)COc1ccc(NC(=O)c2ccccc2Br)cc1 [KKL-1572],0%
20,FC(F)(F)c1nnc2ccc(Sc3nnc(-c4ccco4)o3)nn12 [KKL-1754],1%
21,COC(=O)[C@@H]1Cc2c([nH]c3ccccc23)[C@H]2C[C@@H](NC(C)C)C[C@@H](c3cccc(Cl)c3)N21 [KKL-1594],1%
22,c1ccc(-c2nc3c(c(N4CCN(Cc5cc6ccccc6[nH]5)CC4)n2)CCC3)cc1 [KKL-0483],0%

row,Structure (SMILES),% activation
1,CCCN=C1C(=O)c2ccccc2C(O)=C1N(C(C)=O)c1cccc(F)c1 [KKL-0978],0%
2,CCOC(=O)Cc1csc(NC(=O)c2c(O)c3ccccc3n(CCC(C)C)c2=O)n1 [KKL-1615],75%
3,c1cnc(N2CCN(c3nncc(-c4ccc(C5CCCCC5)cc4)n3)CC2)cn1 [KKL-0667],0%
4,COc1ccc(C(=O)Oc2cccc3cccnc23)cc1[N+](=O)[O-] [KKL-1648],0%
5,Cc1cc(C)nc(/N=C(\N)Nc2cc(Cl)ccc2Oc2ccccc2)n1 [KKL-0289],0%
6,CCCCc1cccc(C(=O)Nc2nnc(S(=O)(=O)CCCC)s2)n1 [KKL-1853],6%
7,Cc1ccc2[nH]c3c(c2c1)CCCC3NCCCOc1ccc(F)cc1 (stereo not shown) [KKL-0771],84%
8,O=C(Nc1cccc(Cl)c1)Nc1ccccc1OC(F)(F)C(F)F [KKL-0431],21%
9,NC1CCc2nc(-c3ccncc3)nc(Nc3ccc(Cl)cc3)c2C1 (stereo not shown) [KKL-0326],797%
10,Clc1nnc(N2CCCC2)c2ccccc12 [KKL-1738],0%
11,Fc1cccc(Oc2cc(C3CCCNC3)nc(-c3ccncc3)n2)c1 (stereo not shown) [KKL-1670],3%
12,NC1CCc2nc(-c3ccncc3)nc(Nc3ccc(C(F)(F)F)cc3)c2C1 (stereo not shown) [KKL-0539],620%
13,COc1ccccc1C(=O)NNC(=S)NC(=O)c1ccc(-c2ccccc2)cc1 [KKL-0561],11%
14,COc1cccc(-c2cc(CC3(O)CCN(Cc4[nH]c5ccc(C)cc5c4C)CC3)on2)c1 [KKL-0315],0%
15,CCc1ccc(CCC(=O)Nc2ccc(C)cc2)o1 [KKL-1248],0%
16,CC1CN(c2ccc([N+](=O)[O-])cc2)CCN1C(=O)c1cccc(Br)c1 (stereo not shown) [KKL-1355],0%
17,CCOC(=O)c1c(NC(=O)COc2ccc(C(C)C)cc2)sc2c1CCC2 [KKL-1530],0%
18,N#Cc1ncn(-c2ccc3nnc(C(F)(F)F)n3n2)n1 [KKL-1886],0%
19,Cc1cc([N+](=O)[O-])ccc1NC(=O)CN1C2CCC1CC(NC(=O)NC13CC4CC(CC(C4)C1)C3)C2 (stereo not shown) [KKL-1619],0%
20,CCc1ccc(Nc2nnc(SCc3cc(C)on3)s2)cc1 [KKL-1791],0%
21,NC1CCc2nc(-c3cccnc3)nc(Nc3ccc(C(F)(F)F)cc3)c2C1 (stereo not shown) [KKL-0526],137%
22,CN(CC1Cc2ccccc2CN1C)C(=O)c1cc(COc2cncc(Cl)c2)on1 (stereo not shown) [KKL-1186],0%

row,Structure (SMILES),% activation
1,C(=C\c1nc(N2CCCC2)c2ccccc2n1)/c1ccccc1 [KKL-1269],0%
2,c1cn(CCCNc2nncc(-c3ccc(C4CCCCC4)cc3)n2)cn1 [KKL-1171],8%
3,COC(=O)COc1ccc2c(=O)c(-c3ccccc3Cl)c(C)oc2c1 [KKL-0748],0%
4,CCCCc1ccc(C(=O)Nc2nccc3ccccc23)nc1 [KKL-1763],50%
5,Cc1ccccc1CN1CC[C@@H]2[C@H](C1)[C@@H](c1ccc(F)cc1)CN2C(=O)C(C)C [KKL-1218],2%
6,O=C(Nc1ccc(F)cc1)NC1CCCCCCC1 [KKL-1335],0%
7,Cc1ccc(C(=O)Oc2ccc(Cl)c3cccnc23)cc1[N+](=O)[O-] [KKL-1383],0%
8,CC(C)c1noc(N2CCC(C(C)Oc3cnc(-c4ccc(S(C)(=O)=O)c(F)c4)cn3)CC2)n1 (stereo not shown) [KKL-1810],0%
9,N#Cc1cc(Oc2ccc(OCc3ccccc3)cc2)c([N+](=O)[O-])cc1C#N [KKL-0738],5%
10,NC1CCc2nc(-c3cccnc3)nc(Nc3cccc(C(F)(F)F)c3)c2C1 (stereo not shown) [KKL-0530],124%
11,Cc1oc2ccccc2c1CN(CCCn1ccnc1)Cc1cccc(F)c1 [KKL-0544],0%
12,Cc1ccc(Nc2c(-c3ccccn3)nc3ccc(C)cn23)cc1 [KKL-1199],4%
13,CCCOC(=O)CSc1nnc(-c2cc(OC)c(OC)c(OC)c2)o1 [KKL-1095],0%
14,c1cnc2c(c1)ccc1cccnc12 [KKL-0825],8%
15,O=C(c1ccc(Cl)cc1)c1ccc(CSc2nnc(-c3ccccc3)o2)o1 [KKL-1212],0%
16,COc1cccc(O)c1CN1CCC(C(=O)Nc2ccc(-c3cccc(C)c3)cc2)CC1 [KKL-0508],0%
17,O=C(NCCCc1ccc(F)cc1)c1cc(-c2ccccn2)[nH]n1 [KKL-0693],0%
18,CCCC(=O)NC(=S)Nc1ccc(N2CCN(C(=O)c3cccs3)CC2)c(Cl)c1 [KKL-0912],0%
19,Cc1ccc(-n2cc(CNC(C)c3csc(C)n3)c(-c3cccc(C)c3)n2)cc1 (stereo not shown) [KKL-0500],0%
20,CN(Cc1ccc(Cl)cc1)C(=O)CCc1nc2ccccc2oc1=O [KKL-1749],0%
21,O=C(Oc1c(Cl)cc(Cl)c2cccnc12)c1ccccc1[N+](=O)[O-] [KKL-1418],90%
22,N#Cc1cc2c(ccc3ccccc32)oc1=O [KKL-1386],0%

row,Structure (SMILES),% activation
1,CC(C)(C)c1cc(Cl)ccc1OCCCCn1ccnc1 [KKL-1305],5%
2,CCN1CCN(c2cc3c(cc2F)c(=O)c(C(=O)O)cn3C2CC2)CC1 [KKL-0903],6%
3,COc1ccc(O)c(CN2CCCC(N3CCN(c4cccc(C(F)(F)F)c4)CC3)C2)c1 (stereo not shown) [KKL-0660],1%
4,O=C(NCc1cnn(-c2cccc(F)c2)c1)c1cc(COc2cccc3cccnc23)on1 [KKL-0634],2%
5,COc1ccc(CCN=C(S)N2CCN(C/C=C/c3ccccc3)CC2)cc1OC [KKL-1528],2%
6,Nc1cccnc1Nc1ccc(C(F)(F)F)cc1 [KKL-1711],4%
7,CC(C)(C)c1ccc(C(=O)NC(=S)N2CCCC2)cc1 [KKL-1436],12%
8,O=C(Nc1ccc2c(c1)OCCO2)c1cccc2nc3ccccc3nc12 [KKL-0843],0%
9,CN1CCN(c2cc(-c3ccc(F)cc3)nc(-c3ccncc3)n2)CC1 [KKL-1844],0%
10,COC(=O)c1cccc(NC(=S)NC[C@H]2C[C@@H]3CCN2C[C@@H]3c2cc(-c3ccc4ccccc4c3)nn2C)c1 [KKL-1596],71%
11,O=C(CSc1ccccc1)Nc1ccc(-c2nc3ccccc3c(=O)o2)cc1 [KKL-0595],1%
12,NC1CCc2nc(-c3ccncc3)nc(Nc3cccc(C(F)(F)F)c3)c2C1 (stereo not shown) [KKL-0541],802%
13,OC(CN1CCC(O)(c2ccc(F)cc2)CC1)c1ccc(-c2ccccc2)cc1 (stereo not shown) [KKL-0933],0%
14,CC(=O)NC(=S)NNC(=O)c1ccc(C(C)(C)C)cc1 [KKL-0588],143%
15,O=C(CN1CCN(Cc2ccccc2)CC1)Nc1ccc([N+](=O)[O-])cc1C(=O)c1ccccc1 [KKL-1480],0%
16,CCc1cc(C(=O)OC)c(N=C(S)NCc2ccc(Cl)c(Cl)c2)s1 [KKL-1547],0%
17,Cc1ccc(C2(O)CCN(CCNC(=O)c3oc4ccccc4c3C)CC2)cc1 [KKL-0340],1%
18,Cc1cnc(N2CCN[C@@H](Cc3ccccc3)C2)nc1Oc1ccc(-n2ccnc2)cc1 [KKL-1724],6%
19,Cc1ccc(C(=O)NCCC2=CCCCC2)cc1Br [KKL-1393],0%
